From the supplement of paper PMC8047044
“And” between values parts separate entries of the source, which are not always exact repeats. Identical values can stand only once. Counter-ions that a name gives are not always drawn.

Each compound was assayed on Neuro-2a (assay: neurite formation score, plate-normalized to DMSO control mean 5.04 (score (0-8 scale)); higher = more or longer neurites). Conditions: 1 µM.
Experimental: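 Neuro-2a mouse neuroblastoma cells in PLL-coated 96-well plates were pre-treated for 1 h in DMEM(+) with each kinase inhibitor at 1 µM, then switched to serum-free DMEM(-) with inhibitor to induce neurite outgrowth and fixed about 2-3 h later. Three blinded observers scored neurite formation from 0 (no neurites) to 8 (long neurites on almost all cells).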

Row | SMILES | neurite formation score
1 | CNc1nc(Nc2cnn(C3CCN(C4COC4)CC3F)c2Cl)ncc1C(F)(F)F (stereo not given) | 4.88
2 | COc1ccc(-c2ccc3ncc4c(c3c2)n(-c2ccc(N3CCNCC3)c(C(F)(F)F)c2)c(=O)n4C)cn1 | 4.29
3 | COc1cc(N2CCOCC2)ccc1Nc1ncc(F)c(Nc2ccccc2NS(C)(=O)=O)n1 | 4.54
4 | C[C@@H]1CCN(C(=O)CC#N)C[C@@H]1N(C)c1ncnc2[nH]ccc12 | 4.02 and 4.69
5 | Cc1ccc(NC(=O)c2ccc(CN3CCN(C)CC3)cc2)cc1Nc1nccc(-c2cccnc2)n1 [Imatinib Mesylate (STI571)] | 4.91
6 | CNC(=O)Nc1ccc(-c2nc(N3CC4CCC(C3)O4)c3cnn(C4CCC5(CC4)OCCO5)c3n2)cc1 | 3.54
7 | Cc1ccc(-c2nn(C(C)(C)C)c3ncnc(N)c23)cc1 | 2.9
8 | CN1CCN(Cc2ccc(-c3cnc4[nH]cc(-c5ccc6[nH]ccc6c5)c4c3)cc2)CC1 | 4.54
9 | O=C(Nc1ccc(-c2ccnc(Nc3ccc(N4CCOCC4)cc3)n2)cc1)C1CCCN1 (stereo not given) | 4.02
10 | S=C(NCc1ccc2c(c1)OCO2)N1CCN(c2ncnc3c2oc2ccccc23)CC1 [Amuvatinib (MP-470, HPK 56)] | 4.69
11 | Cc1c[nH]c(/C=C2\C(=O)Nc3ccccc32)c1CCC(=O)O | 6.02
12 | CN(C)Cc1cccc(N=C(c2ccccc2)c2c(O)[nH]c3cc(C(=O)N(C)C)ccc23)c1 | 4.9
13 | Nc1ccc(-c2ccc3ncc4ccc(=O)n(-c5cccc(C(F)(F)F)c5)c4c3c2)cn1 [Torin 2] | 3.21
14 | Cc1ccc(NC(=O)c2cccc(N(C)C)c2)cc1NC(=O)c1ccc(O)cc1 | 5.63
15 | Cn1cc(-c2ccc3ncc(Cc4ccc5ncccc5c4)n3n2)cn1 | 4.63
16 | COc1cc2ncnc(Nc3cccc(Cl)c3)c2cc1OC | 3.57
17 | Cc1cnc(Nc2ccc(F)cc2Cl)nc1-c1c[nH]c(C(=O)N[C@H](CO)c2cccc(Cl)c2)c1 | 3.69
18 | COc1cc2c(Oc3ccc4[nH]c(C)cc4c3F)ncnc2cc1OCCCN1CCCC1 [Cediranib (AZD217)] | 3.91
19 | O=C(Nc1c[nH]nc1-c1nc2ccc(CN3CCOCC3)cc2[nH]1)NC1CC1 | 4.02
20 | CNC(=O)c1cc(Oc2ccc3nc(N[C@@H]4CCCC[C@H]4O)sc3c2)ccn1 | 3.21

Row | SMILES | neurite formation score
21 | C[C@H](NC(=O)/C(C#N)=C/c1cccc(Br)n1)c1ccccc1 | 4.36
22 | CCCS(=O)(=O)Nc1ccc(F)c(C(=O)c2c[nH]c3ncc(-c4ccc(Cl)cc4)cc23)c1F [Vemurafenib (PLX4032, RG7204)] | 3.91
23 | O=C(O)CCC(=O)Nc1ccc(Br)cn1 [Bikinin] | 4.54
24 | CNC(=O)c1cc(Oc2ccc(NC(=O)Nc3ccc(Cl)c(C(F)(F)F)c3)c(F)c2)ccn1 [Regorafenib] | 5.24
25 | CCCCCCCCc1ccc(CCC(N)(CO)CO)cc1 [Fingolimod (FTY720)] | 3.63
26 | CO[C@H]1C[C@@H]2CC[C@@H](C)[C@@](O)(O2)C(=O)C(=O)N2CCCC[C@H]2C(=O)O[C@H]([C@H](C)C[C@@H]2CC[C@@H](OP(C)(C)=O)[C@H](OC)C2)CC(=O)[C@H](C)/C=C(\C)[C@@H](O)[C@@H](OC)C(=O)[C@H](C)C[C@H](C)/C=C/C=C/C=C/1C [Ridaforolimus (Deforolimus, MK-8669)] | 4.21
27 | C[C@@]1(C(=O)Nc2ccc(F)nc2)CCCN1c1nc(Nc2cc(C3CC3)n[nH]2)c2cccn2n1 | 4.57
28 | COc1c(C)c(C(=O)c2ccc(N)c(C(=O)O)c2)n2ccccc12 | 4.96
29 | COc1nccc(-c2c(-c3ccc(F)cc3)ncn2C2CCC(O)CC2)n1 (stereo not given) | 5.36
30 | CS(=O)(=O)c1cccc(CNc2nc(Nc3ccc4c(c3)CCC(=O)N4)ncc2C(F)(F)F)c1 | 3.47
31 | CSc1cccc(Nc2ncc3cc(-c4c(Cl)cccc4Cl)c(=O)n(C)c3n2)c1 | 0.626
32 | O=C(NC(NC(=S)Nc1ccc(F)c([N+](=O)[O-])c1)C(Cl)(Cl)Cl)C(c1ccccc1)c1ccccc1 (stereo not given) | 3.96
33 | COc1cc2nccc(Oc3ccc(NC(=O)NC4CC4)c(Cl)c3)c2cc1C(N)=O [Lenvatinib (E7080)] | 4.57
34 | Cc1cc(C)c(/C=C2\C(=O)Nc3ccccc32)[nH]1 [Semaxanib (SU5416)] | 4.54
35 | Cc1ccc(NC(=O)c2cccc(C(C)(C)C#N)c2)cc1Nc1ccc2ncn(C)c(=O)c2c1 | 5.24
36 | CNc1nc(Nc2ccc(C(=O)N3CCOCC3)cc2OC)ncc1Cl | 4.96
37 | Nc1ncnc2n[nH]c(Nc3ccc(F)cc3)c12 | 4.88
38 | O=C1NC(=O)C(=Cc2ccc(-c3ccc(F)cc3)o2)S1 (stereo in doubt) | 4.54
39 | CC1=CC(=O)C(C(C)C)=C/C1=N/OC(=O)c1ccccc1C [Poloxin] | 4.02
40 | Oc1ccc2ccccc2c1SSc1c(O)ccc2ccccc12 | 3.88
